Data on 40 sequences can be found in the OligoGym collection.
Note: reference of the scale not given here.

The first assay deals with ANKRD53. Briefly: pooled miR-30 sensor sort-seq; sequence = guide strand. As to conditions: shRNA.
Sequence TTTCTGATAGCAGCTTCTCTGA registered a sensor-assay potency score (higher = more potent) of -1.05.
Sequence TTGCTTGGTATTGGAGACCAGA came in with a sensor-assay potency score (higher = more potent) of -0.812.
On the same count and under the same terms, with TTGGACTCCGCGTCAGTCCAGG the figure was -1.11; with TAGTAGAGAAATGTCCTGCCAT, -0.32.

The next assay addresses ANTXR1. The assay is described as above. To be noted: shRNA.
Turning to TAAAGTGAGTGAATGAAGCTGG, the sensor-assay potency score (higher = more potent) is 0.662.
Sequence TTGTATACACACACATGCCTTA registered a sensor-assay potency score (higher = more potent) of -0.352.
TTATATTCTGCCTTGTTCCAGA returned a sensor-assay potency score (higher = more potent) of -0.0343.
Turning to TTCTCATTGAGTGTGACCGAGT, the sensor-assay potency score (higher = more potent) was -0.633.
The same measure, in the same setting: with TTATTGATTAAACAGATCCAGA the figure was -1.04; with TTGGAGAGTACCACTTCCGGGG, -0.563; with TCATTGATCTTGAAGCTGCAGA, -0.552.
Still for that read-out and setting: with TTGATAATCACAGTGCAGCAGA the figure was -0.3; with TTTTCCATCAGTAAACACCTGC, 0.177; with TTGAGTTTCTTACCACACCAGG, -1.02.
TGTCTCTACACTGTGAGCCTGG returned a sensor-assay potency score (higher = more potent) of -0.327.

For another assay, the target named is ANXA11. The description is as above. To be noted: shRNA.
Take TATTTTAGCAGCAAGAGGCTGT: the sensor-assay potency score (higher = more potent) came to 0.315.
Sequence TATACTCTGATCTGATGTCCAG displayed a sensor-assay potency score (higher = more potent) of -0.656.
Regarding ATCTTCAGCAGAATCTTCCGGT, the sensor-assay potency score (higher = more potent) turned out to be 0.075.
The same measure, in the same setting: with TATTCTTGAGACATTTCACCAC the figure was 0.412; with TTTGATCAAATCCTTGCCGTAA, -0.559.
As for TAGGATCTGCTGCCGCTGCTTG, the sensor-assay potency score (higher = more potent) is -0.946.
The sequence TATCTCATAAATGTCAAAGAGG had a sensor-assay potency score (higher = more potent) of -1.14.
Still for that read-out and setting: with TTTAATTCTCGGATGTGCTCAT the figure was 0.906; with TTCTGCTTTGTAGGCTCTGTTT, -1.4; with TCTTGAGACATTTCACCACGGC, -0.11.
Sequence ATACTCTGATCTGATGTCCAGG had a sensor-assay potency score (higher = more potent) of -0.494.
TCGTGGTACAGCGACTTGCCGT returned a sensor-assay potency score (higher = more potent) of -1.23.
The sequence TTGAACTTGGACTCGTCTGTTC registered a sensor-assay potency score (higher = more potent) of -0.177.
The sequence TCTGATGTCCAGGAGGTCGGTC gave a sensor-assay potency score (higher = more potent) of -0.593.
The sequence TTGAAAACTGCTACCAGGTGGG yielded a sensor-assay potency score (higher = more potent) of -0.0336.
Sequence TAAATGTCAAAGAGGACTGGGG registered a sensor-assay potency score (higher = more potent) of -0.276.
TTGAACTGCCCCGCATAGGTGG registered a sensor-assay potency score (higher = more potent) of -0.724.
On to TCTAGGACGGTGAATCTCGGGG, for which the sensor-assay potency score (higher = more potent) is -0.586.
In turn, TTAGAAACAGACATTCTTTTGG showed a sensor-assay potency score (higher = more potent) of 0.574.
Regarding TTCATCAGTGCCAACCCCCTTG, the sensor-assay potency score (higher = more potent) worked out at 0.00983.
In turn, TCCGCTTATACTCTGATCTGAT displayed a sensor-assay potency score (higher = more potent) of -0.656.
ATGCTCTTCTCAATGTCCCGGC gave a sensor-assay potency score (higher = more potent) of -0.72.

The next assay has as its target ANXA5. Described as above. To be noted: shRNA.
In turn, TTCTTCTATGACGTGTATGTGT gave a sensor-assay potency score (higher = more potent) of -0.0894.
TCAAATGAGACACACTTCGTGT gave a sensor-assay potency score (higher = more potent) of -0.219.
Consider TTCAACTTGAGCTTCATCAATT, for which the sensor-assay potency score (higher = more potent) is -0.586.
